Experimental data as given in PubChem BioAssay (NCATS).
Results filed as inconclusive are left out. Active and inactive are the calls of the source. The call rests on the fitted dose curve; tested in HEK293 reporter line.

Assay: qHTS for Inhibitors of the Functional Ribonucleoprotein Complex (vRNP) of Lassa (LASV) Arenavirus: LASV Primary Screen - GLuc reporter signal (AID 1347082); further: nearly all actives have a fitted effect of over 60% in size
Conditions: LASV minigenome vRNP, Gaussia luciferase reporter; series mostly up to 57.5 µM; activity change, negative = inhibition: at the top concentration
On the % scale 0 is the no-effect control and ±100 the full control effect; potency means the concentration at half of the fitted maximal effect.

SMILES	activity change, negative = inhibition	Potency
CC1(C)CCC[C@]2(C)[C@H]3CCO[C@]3(C)CC[C@@H]12	-1.66% [at 115 µM] (inactive)	
O=C(NCCCCNCCCNC(=O)c1ccccc1)c1ccccc1	3.85% (inactive)	
CCCCCc1ccco1	-1.08% (inactive)	
COc1cc(C)ccc1C(C)C	5.27% [at 115 µM] (inactive)	
CCN1C[C@]2(C)CCC(OC)[C@@]34C5C[C@@H]6CC[C@@](O)(C5C(=O)O6)[C@@H](C(O)C23)[C@@H]14 (stereo not given in full)	2.87% (inactive)	
CC1(C)C[C@H](O)[C@@]23C[C@@H](OC2=O)[C@]2(C)C(=CCC4[C@@]5(C)CC[C@H](O)C(C)(C)C5CC[C@]42C)[C@@H]3C1 (stereo not given in full)	2.69% (inactive)	
COc1ccc(-c2cc(=O)c3c(O)cc(OC4OC(COC5OC(C)C(O)C(O)C5O)C(O)C(O)C4O)cc3o2)cc1O (stereo not given)	-4.5% (inactive)	
OCCN1C[C@H](O)[C@@H](O)[C@H](O)[C@@H]1CO	-2.99% (inactive)	
COc1ccc(C(=O)OC2CC[C@@]3(C)C4CCC5[C@]6(O)C[C@H](O)[C@@]7(O)C(CN8CC(C)CCC8[C@@]7(C)O)[C@]6(O)C[C@@]53O[C@]24O)cc1OC (stereo not given in full)	-5.58% (inactive)	
C[C@@H]1CC(=O)[C@H]2CC(CO)=CCC[C@@H]2[C@@]1(C)CC/C(=C/CO)CO	1.62% (inactive)	
CCN(CC)CCNC(=O)c1c(C)[nH]c(C=C2C(=O)Nc3ccc(F)cc32)c1C		44.4 µM (active)
CCC[C@H]1C[C@H](C(=O)N[C@@H]([C@@H]2O[C@@H](SC)[C@@H](O)[C@@H](O)[C@@H]2O)[C@H](C)Cl)N(C)C1	5.72% (inactive)	
CC1CCC(C(C)[C@H]2CCC3C4CC(=O)C5C[C@@H](O)CC[C@]5(C)C4CC[C@@]32C)=NC1 (stereo not given in full)	2.47% (inactive)	
C=C(CC1CC(O)[C@]2(C)OC3CC4OC5C[C@]6(C)O[C@]7(C)CCC8OC9C[C@]%10(C)OC%11C(C)=CC(=O)OC%11CC%10OC9C[C@@H](C)C8OC7CC6O[C@]5(C)C/C=C\C4OC3CC2O1)C(=O)O (stereo not given in full)	-4.05% (inactive)	
COc1cc2c(cc1O)C(Cc1ccc(O)cc1)NCC2 (stereo not given)	-20.8% (inactive)	
CCCCCCCCCCCCCCCC(=O)NCCc1c[nH]c2ccccc12	-1.12% (inactive)	
Cc1c(O[C@@H]2O[C@H](CO)[C@@H](O)[C@H](O)[C@H]2O)c(CO)c(O[C@@H]2O[C@H](CO)[C@@H](O)[C@H](O)[C@H]2O)c2c1O[C@@H](c1ccccc1)C[C@@H]2O	7.27% (inactive)	
O[C@@H]1COC2[C@@H](O)CO[C@@H]21 (stereo not given in full)	-45.7% (inactive)	
CC(C)=CCC/C(C)=C/COC=O	2.5% [at 115 µM] (inactive)	
CC1(C)C2CC[C@]3(C)C(CC=C4[C@@H]5C[C@@](C)(CO)[C@@H]6C[C@@]5(CC[C@]43C)C(=O)O6)[C@@]2(C)CC[C@@H]1O (stereo not given in full)	-7.82% (inactive)	

SMILES	activity change, negative = inhibition	Potency
Cc1ccc(C(C)(C)O)cc1	-1.31% [at 115 µM] (inactive)	
CC(C)=CCC/C(C)=C/CC/C(C)=C/CCC1(C)CCc2cc(O)ccc2O1 (stereo not given)	-2.69% (inactive)	
CC(=Cc1ccccc1)C=C1SC(=S)N(CC(=O)O)C1=O	1.92% (inactive)	
CC1CCC(C(C)(C)S)C(=O)C1 (stereo not given)	-21.4% [at 115 µM] (inactive)	
CC[C@H]1OC(=O)[C@H](C)[C@@H](O[C@H]2C[C@@](C)(OC)[C@@H](O)[C@H](C)O2)[C@H](C)[C@@H](O[C@@H]2O[C@@H](C)C[C@H](N(C)C)[C@@H]2O)[C@](C)(O)C[C@@H](C)C(=O)[C@H](C)[C@@H](O)[C@]1(C)O	2.91% (inactive)	
C=CC(=O)Nc1cccc(Nc2nc(NC3CCC(N(C)C)CC3)nc3c2ncn3C(C)C)c1 (stereo not given)		2.17 µM (active)
C/C(=C/CCC(C)(O)C1CC[C@@]2(C)[C@@H]3CC=C4[C@@H](CC[C@H](O[C@H]5O[C@@H](CO)[C@H](O)[C@@H](O)[C@@H]5O)C4(C)C)[C@]3(C)C(=O)C[C@]12C)CO[C@@H]1O[C@H](CO)[C@@H](O)[C@H](O)[C@H]1O (stereo not given in full)	2.39% (inactive)	
CC(C)C(=O)OCCc1ccccc1	1.36% [at 115 µM] (inactive)	
COc1ccc2c(c1)OC[C@H]1c3cc4c(cc3O[C@@H]21)OCO4	0.647% (inactive)	
C[C@@H](O)CCC[C@H](O)/C=C/[C@@H]1[C@@H](C/C=C\CCCC(=O)O)[C@@H](O)C[C@H]1O	-12.1% [at 0.757 µM] (inactive)	
COc1ccccc1NC(C)=O	4.8% (inactive)	
NCCC(=O)c1ccccc1N	-4.69% (inactive)	
C=C1C[C@H](O)[C@@H]2[C@H](OC(=O)[C@H]2C)[C@H]2[C@H](C)[C@@H](O)C[C@@H]12	-8.47% (inactive)	
CC(C)N(CCCNC(=O)Nc1ccc(C(C)(C)C)cc1)C[C@H]1O[C@@H](n2cc(Br)c3c(N)ncnc32)[C@H](O)[C@H]1O	1.09% (inactive)	
COC(=O)CC(C)CCC=C(C)C (stereo not given)	2.9% [at 115 µM] (inactive)	
COc1ccc(C(=O)/C=C/c2ccc(O)cc2)c(O)c1CC=C(C)C	-0.917% (inactive)	
C=C1[C@H]2C[C@H]3[C@H]4N5C[C@]6(C)CCC[C@]47[C@H]([C@H]2O)[C@]3(C[C@]5(O)[C@H]67)[C@@H]1O	1.6% (inactive)	
C=C(C)[C@H]1CC=C(CO)CC1	-1.41% (inactive)	
C/C=C1\CN2[C@H]3C[C@@]45c6ccccc6N(C)[C@H]4[C@@H]2CC1C3[C@H]5O (stereo not given in full)	-4.08% (inactive)	
COc1ccc([C@@H]2[C@@H](O)[C@H](O)[C@@H](C)N2C)cc1OC	5.52% (inactive)	
